Bioassay records deposited in PubChem BioAssay by National Center for Advancing Translational Sciences (NCATS).
TRb-SRC2 inh: TRbeta-SRC2 interaction inhibition. P10828. TRbeta-SRC2 peptide binding, fluorescence polarization; receptor liganded with 1 µM T3. Potency, µM (doses to about 106 µM), inactives show at the highest dose activity change, negative = inhibition, actives largely listed as inhibitors. actives 0.065% (n = 280,000);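 also: plate controls were bound peptide for no effect and peptide without receptor for full effect; nearly all actives have a fitted effect of over 50% in size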
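Assay buffer: 20 mM Tris-HCl, 100 mM NaCl, 10% glycerol, 1 mM EDTA, 0.01% NP-40, 1 mM DTT, 1 uM T3, 5% DMSO; TRb LBD 0.6 uM, Texas Red SRC2 20 nM; FP after 5 hr.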
BLM helicase inh: Bloom syndrome helicase (human) inhibition | P54132 | recombinant BLM DNA unwinding, fluorescence dequenching | Potency, µM (series often up to 56.1 µM), without a hit: at the top dose activity change, negative = inhibition, hits mostly inhibitors | actives 0.2% (n = 350,000);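 also: plate controls were vehicle for no effect and no enzyme for full effect; nearly all actives have a fitted effect of over 35% in size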
APEX1 inh: inhibitors of human APE1 endonuclease | Potency, µM (doses to about 65.8 µM), for the others: at the top dose activity change, negative = inhibition, usual class: inhibitors | actives 0.35% (n = 350,000) | recombinant APE1, TAMRA/BHQ-2 abasic DNA cleavage fluorescence | P27695 | AID 2517;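 also: plate controls were vehicle for no effect and reference inhibitor for full effect; nearly all actives have a fitted effect of over 55% in size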
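Kinetic fluorescence read (525 ex/598 em nm, three reads 60 s apart) of AP-site incision; signal = third minus first read. Enzyme 0.75 nM, dual-labelled THF duplex 50 nM, compound preincubation 15 min RT.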
GoLoco inh red: blocks human Gai1 binding to RGS12 GoLoco peptide, red readout | actives 0.44% (n = 230,000) | Gai1:RGS12 GoLoco peptide FP, rhodamine, 10 min | Potency, µM (highest dose often 61.6 µM), without a hit: top-dose activity, negative = inhibition, usual class: inhibitors | P63096; active = well fitted inhibition curve with a large enough effect, not every such curve was filed as active; inactive = no such curve, though single readings can be large or run the other way; also: nearly all actives have a fitted effect of over 30% in size
Target sequence (P63096 whole entry, looked up): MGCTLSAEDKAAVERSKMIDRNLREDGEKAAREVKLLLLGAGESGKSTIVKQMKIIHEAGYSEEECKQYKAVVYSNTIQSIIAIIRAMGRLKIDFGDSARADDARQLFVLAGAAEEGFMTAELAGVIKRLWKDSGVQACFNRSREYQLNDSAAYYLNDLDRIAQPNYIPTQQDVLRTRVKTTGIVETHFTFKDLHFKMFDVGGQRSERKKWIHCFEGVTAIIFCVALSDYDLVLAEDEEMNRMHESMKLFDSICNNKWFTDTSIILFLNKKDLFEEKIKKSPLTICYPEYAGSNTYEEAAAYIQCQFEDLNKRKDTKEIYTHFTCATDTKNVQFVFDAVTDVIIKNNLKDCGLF
RECQ1 helicase: inhibitors of human RECQ1 DNA helicase; P46063; RECQ1 DNA unwinding, red fluorescence kinetic read; actives 0.54% (n = 240,000); AID 2549; Potency, µM (doses to about 57.3 µM), for inactives: at the top dose activity, negative = inhibition, usual class: inhibitors;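 also: plate controls were vehicle for no effect and no enzyme for full effect; nearly all actives have a fitted effect of over 30% in size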
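50 nM RECQ1T1 preincubated 15 min with compound in Tris pH 8.0 buffer with MgCl2, DTT, Tween-20 and 2.5 ug/ml poly(dI-dC); started with 200 nM TAMRA/BHQ-2 forked duplex and 2 mM ATP. Unwinding read as fluorescence (525/598 nm), two reads 2 h apart.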
TexasRed fluor: alters Texas Red total fluorescence, flagging assay interference; AID 1479; TRb/SRC2 Texas Red total fluorescence interference; Potency, µM (series often up to 106 µM), for inactives: at the top dose fluorescence change, negative = quenching; actives 0.29% (n = 280,000); active = well fitted curve in either direction with a large enough effect; inconclusive = small, poorly fitted or top-dose-only effect
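Human TRβ ligand-binding domain (0.6 uM) and Texas Red SRC2 peptide (20 nM) in Tris buffer with 1 uM T3 and 5% DMSO were incubated with pinned compound for 5 hr at ambient temperature. Total fluorescence was computed as S + 2P (555/632 nm).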
An asterisk follows results filed as active; i = inactive; ? = inconclusive; . = no result shown; [ ] = remark or other dose. Sampled rows, rich in hits. Any-hit rate of the full collection: about 0.9%. Unless noted, calls follow the shape of the dose curve; as a rule, active = well fitted curve in the direction sought with a large enough effect; inconclusive = small, poorly fitted or top-dose-only effect, or another doubt; inactive = no such curve, though single readings can be large; an effect the other way counts as inactive or inconclusive. Unless noted, % is scaled to controls: 0 for no effect and ±100 for the full control effect; potency is read from the fitted curve at half-maximal effect.

SMILES	TRb-SRC2 inh	BLM helicase inh	APEX1 inh	GoLoco inh red	RECQ1 helicase	TexasRed fluor
COC(=O)c1c(Oc2ccc(OC)cc2)nnc(-c2ccccc2)c1-c1ccccc1	-8%	-9%	.	.	.	794µM*[quencher]
C[n+]1cccc(/C=N/NC(=O)CC23CC4CC(CC(C4)C2)C3)c1	-4%	-3%	5%	4µM*	-2%	-1%
Cc1ccc2nc(-c3cccc(NS(C)(=O)=O)c3)cc(-c3ccccc3)c2c1	-9%[53 µM]	1%	4%	5%	-10%	0.1µM*[quencher]
Cc1cc2cc(CNC(=O)Nc3cccc(Cl)c3)ccc2n1C	45µM*	-3%	2%	-37%	9%	45µM*[fluorescent]
CC(=O)N1c2ccc(S(=O)(=O)Nc3ccc(C)c(Cl)c3)cc2CC1C (stereo unspecified)	-15%	-3%	.	.	.	16µM*[quencher]
COc1cccc(N2CCN(C(=O)C3CCN(S(=O)(=O)c4cccc5nonc45)CC3)CC2)c1	1%	-2%	.	.	.	-4%
O=C(O)c1cccc(Cn2c(Cl)c(/C=N/NC(=O)c3ccccc3)sc2=O)c1	-5%	1%	3%	16%	-10%	0%
Nc1nc(NCc2ccco2)nc(Nc2ccccc2)c1[N+](=O)[O-]	-6%	-10%	?	-4%	i	-6%
Cn1nc(-c2ccccn2)nc2c(=O)n(C)c(=O)nc1-2	?	1µM*	?	-6%	4.5µM*	-3%
CCOc1ccc(NC(=O)CSC2=Nc3ccccc3C3=NC(Cc4ccccc4)C(=O)N23)cc1 (stereo unspecified)	-4%	-1%	.	.	.	-5%
C=CC(=O)OCC[N+](C)(C)C	2%[201 µM]	.	.	.	.	-2%[201 µM]
COc1ccc(NC(=O)c2ccc(-c3ccc([N+](=O)[O-])cc3)o2)cc1	?	-1%	2%	-7%	2%	32µM*[quencher]
Cn1c(=O)c2[nH]c(N3CCN(c4cccc(O)c4)CC3)nc2n(C)c1=O	1%	-3%	-2%	1%	-9%	-2%
Cn1c(=O)[nH]c(=O)n(C2CCC(O)CC2)c1=O (stereo unspecified)	0%[201 µM]	.	.	.	.	-5%[201 µM]
O=C(NC(=S)Nc1ccccc1)c1ccc(-c2ccccc2)cc1	-17%	0%	17%	13%	4%	1%
CCCc1nc2c(=O)n(C)c(=O)nc-2n(C)n1	?	2.8µM*	?	-3%	?	-5%
O=C(NCc1nc2cccnc2n1Cc1ccc(F)cc1)c1ccccc1C(F)(F)F	-4%	-1%	.	.	.	-9%
Cc1cc(=O)oc2c(CN3CCCC3)c(O)c(Cl)cc12	.	-4%	62%	.	.	.
CN(C)c1ccc(C(=S)N2CCN(c3ccc([N+](=O)[O-])cc3)CC2)cc1	2%	2%	2%	20µM*	1%	-4%
O=c1c(-c2cc(-c3ccccc3)nc3c2COc2ccccc2-3)coc2ccc(Cl)cc12	-8%	-3%	.	.	.	20µM*[quencher]
CC(C)=CC[C@@H](O)C1=CC(=O)c2c(O)ccc(O)c2C1=O	-3%	.	7.1µM*	-18%	10µM*	28µM*[quencher]
CC(C)(C)n1ncc2c(=O)n(Cc3ccccc3C#N)cnc21	.	.	0%	.	.	.
CC(C)c1ccc(S(=O)(=O)c2nnn3c2nc(N2CCCCC2)c2sccc23)cc1	0%	-4%	.	.	.	-2%
COC(=O)CC1c2ccccc2C(Cc2ccc(OC)cc2)C(C)N1C(=O)OC (stereo unspecified)	5%[11.2 µM]	0%[12.4 µM]	-3%[12.4 µM]	6%[14.2 µM]	-2%[11.5 µM]	-2%[11.2 µM]
Cc1ccc(C2=NN=C(NC(=O)CSc3nc(C)cc(C)n3)SC2)cc1	-7%	0%	3%	-10%	-10%	3%
SMILES	TRb-SRC2 inh	BLM helicase inh	APEX1 inh	GoLoco inh red	RECQ1 helicase	TexasRed fluor
O=C(/C=C/c1ccc(/C=C/C(=O)Nc2ccc(C3=NCCN3)cc2)cc1)Nc1ccc(C2=NCCN2)cc1	3%	?	32µM*	.	-29%	-12%
C/C=C(\C)C(=O)Nc1cccc(C2=NOC3(C2)C[C@@H](C(N)=O)N(C(=O)/C(C)=C/C)C3)c1 (stereo partly specified)	-2%	-2%	1%	1%	i	-3%
COc1ccc(N=Cc2cc(Cc3ccccc3Cl)cc([N+](=O)[O-])c2O)cc1OC	-6%	-1%	-2%	-63%	-3%	-7%
O=C(COC(=O)C1CC(O)CN1S(=O)(=O)c1ccc(Cl)cc1)c1ccccc1 (stereo unspecified)	-15%	0%	-6%	-4%	-8%	0.11µM*[quencher]
O=C(CSc1nc2ccccc2[nH]1)N1CCCCC1	5%	-1%	-3%	13%	-10%	-6%
Cc1cc(/C=N/NC(=O)C(O)(c2ccccc2)c2ccccc2)c(C)n1-c1cccc(C(=O)O)c1	17%	10µM*	4%	86%	-4%	-5%
